Assay results published in the supplement of paper PMC6853941.
Unmarked numbers belong to inactive results.

The compounds below were run on MCF10A (assay: perturbation Mahalanobis distance of morphological profile vs DMSO controls (Mahalanobis distance (SD units)); higher = stronger morphological change, active = 7 or more). Conditions: screen batch: Batch1_Mahalanobis_Distance; 72 h.
Procedure: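 MCF10A cells were seeded onto drugs dispensed acoustically into 384-well plates, using one dose per drug chosen from its human peak plasma concentration, and incubated for 72 h at 37 °C. Cells were stained for DNA, tubulin and mitochondria and imaged; 78 CellProfiler features were extracted, plate-normalised and compared with DMSO wells.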

Point of comparison: `c1cnc2cc3c(cc2n1)C1CNCC3C1` [Varenicline] (0.24 µM), “perturbation Mahalanobis distance” value 2.52. Against it:
- CC12CC3CC(C)(C1)CC(N)(C3)C2 [Memantine] (1.3 µM) — higher, 4.28
- NC(N)=NCC1COC2(CCCCC2)O1 (stereo unspecified) [Guanadrel] (140.7 µM) — higher, 2.66
- O=c1ncnc2[nH][nH]cc1-2 [Allopurinol] (139.6 µM) — higher, 2.93
- NC(=O)OCC(COC(N)=O)c1ccccc1 [Felbamate] (205.7 µM) — lower, 2.24
- CC/C(=C(\c1ccc(O)cc1)c1ccc(OCCNC)cc1)c1ccccc1 [Endoxifen] (6.75 µM) — higher, 2.6
- CC(C)(C)C(=O)OCC(=O)[C@H]1CC[C@H]2[C@@H]3CCC4=CC(=O)CC[C@]4(C)[C@H]3CC[C@]12C [Desoxycorticosterone Pivalate] (0.72 µM) — higher, 4.89
- C[N+](C)(C)CCOC(=O)CCC(=O)OCC[N+](C)(C)C [Succinylcholine Chloride] (12.65 µM) — lower, 2.23
- CC(C)C(=O)Nc1ccc([N+](=O)[O-])c(C(F)(F)F)c1 [Flutamide] (27.2 µM) — higher, 4.39
- Nc1ccc(O)c(C(=O)O)c1 [Mesalazine] (39.2 µM) — higher, 3.41
- O=C1CCc2ccc(OCCCCN3CCN(c4cccc(Cl)c4Cl)CC3)cc2N1 [Aripiprazole] (3.3 µM) — lower, 2.24
- O=C1CC2(CCCC2)C(O)C(=O)N1CCCCN1CCN(c2ncccn2)CC1 (stereo unspecified) [6-Hydroxybuspirone] (0.05 µM) — higher, 3.46
- CC(=O)O[C@H]1C[C@@H]2CC[C@@H]3[C@H](CC[C@@]4(C)[C@H]3C[C@H]([N+]3(C)CCCCC3)[C@@H]4OC(C)=O)[C@@]2(C)C[C@@H]1N1CCCCC1 [Vecuronium Bromide] (3.3 µM) — higher, 3.8
- Nc1nnc(-c2cccc(Cl)c2Cl)c(N)n1 [Lamotrigine] (54.6 µM) — lower, 2.15
- CN1C(CCl)Nc2cc(Cl)c(S(N)(=O)=O)cc2S1(=O)=O (stereo unspecified) [Methyclothiazide] (0.5 µM) — higher, 2.69
- CN/C(=C\[N+](=O)[O-])NCCSCc1csc(CN(C)C)n1 [Nizatidine] (7.5 µM) — lower, 2.51
- Nc1nc2ccc(OC(F)(F)F)cc2s1 [Riluzole] (4.3 µM) — lower, 2.51
- CCN(CC)CCCC(C)Nc1ccnc2cc(Cl)ccc12 (stereo unspecified) [Chloroquine] (4.7 µM) — lower, 2.4
- CN1C[C@H]2c3ccccc3Oc3ccc(Cl)cc3[C@@H]2C1 [Asenapine] (0.07 µM) — higher, 2.56
- CC(=O)c1ccc(S(=O)(=O)NC(=O)NC2CCCCC2)cc1 [Acetohexamide] (10 µM) — higher, 3.84

For `O=c1[nH]cc(F)c(=O)[nH]1` [5-Fluorouracil] (2.5 µM), the “perturbation Mahalanobis distance” value was 7.34 (active).
